High-throughput results from PubChem BioAssay.
DT40 TDP1 CPT: DT40-hTDP1 cell growth loss with CPT | chicken DT40 Tdp1-/-;hTDP1 cells + 20 nM CPT, ATP luminescence, 48 h | Potency, µM (series often up to 46.2 µM), without a hit: top-dose activity change, negative = growth inhibition, hits mostly inhibitors | 420,000 compounds, 12% hits; note: potency is the fitted concentration of half-maximal effect; nearly all actives have a fitted effect of over 55% in size
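Cell growth measured by CellTiter-Glo luminescence after a minimum 48 h, 37 C compound exposure with 20 nM CPT in Tdp1-knockout DT40 cells stably expressing hTDP1, seeded 400/well; qHTS titration format.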
DT40 TDP1 no CPT: qHTS for Inhibitors of human tyrosyl-DNA phosphodiesterase 1 (TDP1): qHTS in cells in absence of CPT; DT40 Tdp1-/- hTDP1 cells, no CPT, ATP luminescence, 48 h; Potency, µM (series often up to 46.2 µM), for inactives: at the top dose activity change, negative = growth inhibition, usual class: inhibitors; 420,000 compounds, 15% hits; AID 686978, 2013; note: potency is the fitted concentration of half-maximal effect; nearly all actives have a fitted effect of over 55% in size
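Stably hTDP1-transfected Tdp1-null chicken DT40 cells were treated with library compounds minus camptothecin and grown for at least 48 hr at 37 °C, after which cellular ATP was quantified by luminescence.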
IL-1B inflam inh: inhibitors of inflammasome signaling (IL-1 beta secretion). 360,000 compounds, 4.7% hits. activity change, % at 57.5 µM. AID 743279. THP-1 LPS/ATP IL-1B secretion, AlphaLISA, 16 h; stronger effect = lower value; in the data active = activity change below about -50%; inconclusive = mostly about -30% to -49%
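Secreted IL-1B measured by AlphaLISA bead assay after 16 h compound exposure of THP-1 cells; compounds (final up to 57.5 uM) added 1 h before LPS (250 ng/mL) and ATP (1.25 mM) stimulation; lower signal means less secretion.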
HT1080NT lethal: kills 2HG-producing HT-1080-NT fibrosarcoma cells. HT-1080-NT fibrosarcoma viability, CellTiter-Glo ATP luminescence, 48 h. 360,000 compounds, 1.6% hits. Potency, µM (series often up to 46.1 µM), inactives show at the highest dose activity, negative = less viability, hits mostly cytotoxic;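 note: NT is the 2HG producing partner of a matched IDH1 knockdown line; potency is the fitted concentration of half-maximal effect; 0% = DMSO-treated cells and -100% = media-only wells without cells; nearly all actives have a fitted effect of over 55% in size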
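Read-out is CellTiter-Glo luminescence after 10 minutes at room temperature, following 48 hours' compound treatment of HT-1080-NT cells (750 cells/well, RPMI, 5% FBS, 37 degrees C).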
ALOX12 inh: ALOX12 (human) lipoxygenase inhibition; P18054; purified 12hLO, xylenol orange hydroperoxide absorbance; Potency, µM (titrated, usually from 108 µM), inactives show at the top dose activity change, negative = inhibition, hits mostly inhibitors; 580,000 compounds, 1.1% hits; note: potency is the fitted concentration of half-maximal effect
Target sequence (P18054 whole entry, looked up): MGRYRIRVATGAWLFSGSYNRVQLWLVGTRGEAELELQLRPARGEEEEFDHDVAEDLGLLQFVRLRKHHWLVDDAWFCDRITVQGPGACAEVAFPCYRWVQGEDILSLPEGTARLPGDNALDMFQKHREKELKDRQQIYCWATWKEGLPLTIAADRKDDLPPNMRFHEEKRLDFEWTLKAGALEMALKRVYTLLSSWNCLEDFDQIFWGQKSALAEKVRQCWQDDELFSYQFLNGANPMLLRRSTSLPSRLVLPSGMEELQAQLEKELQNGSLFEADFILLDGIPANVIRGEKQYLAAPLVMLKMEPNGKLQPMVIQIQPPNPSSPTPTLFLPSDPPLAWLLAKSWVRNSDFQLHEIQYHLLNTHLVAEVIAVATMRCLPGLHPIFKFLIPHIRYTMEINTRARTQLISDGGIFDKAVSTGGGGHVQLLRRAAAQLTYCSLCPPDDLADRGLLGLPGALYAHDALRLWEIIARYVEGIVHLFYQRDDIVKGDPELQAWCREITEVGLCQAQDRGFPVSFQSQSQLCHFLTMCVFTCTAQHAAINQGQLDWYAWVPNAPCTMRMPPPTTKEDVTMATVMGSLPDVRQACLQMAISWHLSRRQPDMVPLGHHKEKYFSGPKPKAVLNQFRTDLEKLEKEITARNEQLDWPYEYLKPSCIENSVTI
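Purified human 12hLO at 150 nM in 25 mM Hepes, 0.01% Triton X-100, pH 7.0, preincubated 15 min at room temperature with compound. Reaction started with 40 uM arachidonic acid, 30 min at room temperature. Hydroperoxide measured by Fe-xylenol orange, 573/405 nm absorbance ratio.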
HT1080 IDH1KD tx: toxicity to HT-1080 IDH1 knockdown cells (counter line) | HT-1080 IDH1 knockdown viability, ATP luminescence, 48 h | Potency, µM (highest dose often 46.1 µM), for inactives: top-dose activity, negative = toxicity, actives largely listed as cytotoxic | 360,000 compounds, 2% hits | AID 686971;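 note: potency is the fitted concentration of half-maximal effect; 0% = DMSO wells and -100% = cell-free medium wells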
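HT-1080-IDH1KD cells (IDH1 knocked down), 750/well in RPMI with 5% FBS, treated with compound 48 h at 37 degrees C. Viability by CellTiter-Glo luminescence, normalised to DMSO and no-cell wells; concentration-response curves classed.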
Starred values were filed as active, the others as inactive; u = inconclusive; x = no result given; ! = repeats disagree; [ ] = another dose, or the depositor's remark. The entries come from a sample that favours hits as a whole. Unless noted, calls come from the whole dose curve; as a rule, active = well fitted curve in the direction sought with a large enough effect; inconclusive = small, poorly fitted or top-dose-only effect, or another doubt; inactive = no such curve, though single readings can be large; an effect the other way counts as inactive or inconclusive. Unless noted, % is set by controls: 0 for no effect and ±100 for the full control effect.

SMILES	DT40 TDP1 CPT	DT40 TDP1 no CPT	IL-1B inflam inh	HT1080NT lethal	ALOX12 inh	HT1080 IDH1KD tx
CC[C@H]1CN(C(=O)NC(C)C)CC[C@H]1CC(=O)NC1CC1	x	x	x	x	50%[176 µM]	x
COc1ccc(Nc2nc(NCCN3CCOCC3)nc(Nc3ccc(OC)cc3)n2)cc1	11µM*	14µM*	-91*	-29%	u	-13%
CC(C)=CC1C=C(C)C(C)C(c2ccccc2)C1C(=O)c1ccccc1 (stereo unspecified)	x	x	x	x	-38%	x
COc1ccc(CNC(=O)Cc2ccc(NC(=O)C3=C(C)OCCS3)cc2)cc1	2.3µM*	2.1µM*	49	u	-5%	5.8µM*
COc1cc2nc(C3CCC3)n(NC(=O)C3CCCC(OC)C3)c(=O)c2cc1OC (stereo unspecified)	-33%	-20%	-14	17%	9%	-3%
Nc1c(N(CCC2=CCCCC2)C(=O)COc2ccc(F)cc2Cl)c(=O)[nH]c(=O)n1Cc1ccccc1	5.8µM*	6.5µM*	-55*	18µM*	0%	10µM*
CCOc1ccc2ccccc2c1/C=N/NC(=O)c1ccc(C)nc1	4%	u	-2	3%	0%	3%
Cc1cccc(NC(=O)c2cc(-c3ccc4c(c3)OCCO4)on2)c1	23µM*	u	x	x	-5%	x
O=C(O)Cc1sc(-c2cccnc2)nc1-c1ccc(Br)cc1	-6%	-24%	10	-16%	35µM*	-2%
CC1=Nc2ccccc2N=C(NC(=O)CSC(=S)N2CCN(C)CC2)C1c1ccccc1 (stereo unspecified)	u	16µM*	4	-10%	425%	-8%
CCc1ccc(S(=O)(=O)N2CCC(n3cnnc3CC)CC2)cc1	x	x	x	x	1%	x
CCNC(=O)CNC(=O)c1cc(-c2ccc(F)cc2)nc2ccccc12	x	x	x	x	-13%	x
COc1cccc(-c2cc3c(=O)n(CCNC(=O)Cc4ccsc4)ccn3n2)c1	x	x	x	x	15%	x
COC(=O)c1ccc(CN2C(=O)[C@@H]3C[C@@H](O)CN3C3(CN(Cc4cccc(OC(F)(F)F)c4)C3)C2=O)cc1	x	x	x	x	-6%	x
FC(F)(F)c1ccccc1-n1ccnc1	u	16µM*!	16	5%	-5%	19%
CC1CCN(CCc2nc3cc(NC(=O)Nc4ccccc4)ccc3n2C)CC1	21µM*	u	-2	0%	-21%	14%
CCOc1ccc(/C=N/Nc2nc(C)cs2)c(O)c1	10µM*	u	-10	-6%	u	-12%
C=CCNc1nc(N2CCCC2)nc2ccccc12	16µM*	16µM*	-14	-30%	8%	u
COCc1c(C(=O)N2CCC(C(=O)Nc3ccc4c(c3)OCO4)CC2)oc2ccccc12	x	x	x	x	-1%	x
O=c1[nH]c2cc(O)ccc2c2ccccc12	x	x	x	x	-11%	x
CC1(C)O[C@@H]2[C@H](O1)[C@@H](CO)O[C@H]2n1cnc2c(=O)[nH]cnc21	29µM*	-5%	-6	u	-5%	15%
COc1ccc(N2CC(C(=O)Nc3c(C)nn(C)c3C)CC2=O)cc1 (stereo unspecified)	x	x	x	x	15%	x
Cc1ccccc1-n1cnc2cc(NCc3cccs3)ccc21	u	23µM*	-11	-28%	0%	u
O=C(Cc1ccccc1)NCC(=O)OCC(=O)c1ccc([N+](=O)[O-])cc1	u	u	-72*	1%	u	23%
N=C(N)c1ccc(OCCCOc2ccc(C(=N)N)cc2)cc1	6.7µM*	6.7µM*	x	x	-11%[22.9 µM]	x
SMILES	DT40 TDP1 CPT	DT40 TDP1 no CPT	IL-1B inflam inh	HT1080NT lethal	ALOX12 inh	HT1080 IDH1KD tx
COCCn1ncc(N2CCCC(CC(=O)NCc3ccc(Cl)cc3)C2)cc1=O (stereo unspecified)	x	x	x	x	-11%	x
CN(C)C(=O)c1ccc(Nc2ncnc3sc4c(c23)CCCCC4)cc1	u	23µM*	-12	u	-1%	-25%
CCOC(=O)[C@H]1[C@H]2COc3ccc(Cl)cc3[C@@H]2N2C(=O)c3ccc(C)cc3NC(=O)[C@@]12C	u	u	-13	18%	-12%	13%
Cc1c(C)n(Cc2ccccc2)c2ncnc(N)c12	15µM*	23µM*	-6	-7%	-3%	-14%
CC(=O)Nc1ccc(/C=N/NC(=O)c2cc(-c3ccco3)nc3ccccc23)cc1	-24%	u	30	-10%	3%	-8%
CCN1C[C@@H]2[C@@H]3C(=O)N(Cc4ccccc4)C(=O)[C@@H]3[C@](Cc3ccccc3)(C1=O)N2C(=O)c1ccc(C(C)(C)C)cc1	16µM*	18µM*	-13	-3%	-16%	5%
CC1(C)CN(Cc2cc(C#N)ccc2F)CCO1	x	x	x	x	2%	x
CCCCNc1ncnc2c1nnn2C	5%	-6%	x	x	-24%	x
CN(C)c1ccc(CNc2ncnc3sccc23)cc1	4.1µM*	2.1µM*	14	u	-14%	u
O=C(c1ccccc1)N1CCN(C(=O)c2nn3c(C(F)(F)F)cc(-c4ccco4)nc3c2Br)CC1	u	u	-65*	13%	u	-3%
